The subject of assay [1] is Human papillomavirus type 1a protein E7 (residues 44-93). The assay is described as follows: HPV1a E7 fragment binders on microarrays, primary screen, biochemical, small-molecule microarray, residues 44-93, 635 nm fluorescence (AID 1108).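 Further: E7 fragment applied at 1 µg/mL in TBST for 1 h at 4 C; score combines spot fluorescence with its signal to noise ratio.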 The settings on record: small-molecule microarray binding, fluorescence 635 nm; higher = more signal.
The nature of assay [2]: modulators of HCV replicon luciferase signal, primary screen, HCV replication inhibitor project, Huh7 cells, luciferase reporter (AID 1109).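 Further: huh7 hepatoma cells harbouring a luciferase neomycin HCV replicon reporter; luciferase luminescence as measure of HCV replicon replication; test concentration not given here.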 To be noted: 48 h, higher = more signal. A general note: A replicon is a self-replicating genome or part of one, used to study replication in cells.
In assay [3] the target is Left-right determination factor 2 (Homo sapiens) (UniProt O00292). The experiment in a line: LEFTY2 binders on small-molecule microarrays, primary screen, biochemical, small-molecule microarray, 635 nm fluorescence scan (AID 1110). The settings on record: LEFTY2 binding, higher = more signal.
Left-right determination factor 2 (Homo sapiens), sequence (O00292 whole entry, looked up): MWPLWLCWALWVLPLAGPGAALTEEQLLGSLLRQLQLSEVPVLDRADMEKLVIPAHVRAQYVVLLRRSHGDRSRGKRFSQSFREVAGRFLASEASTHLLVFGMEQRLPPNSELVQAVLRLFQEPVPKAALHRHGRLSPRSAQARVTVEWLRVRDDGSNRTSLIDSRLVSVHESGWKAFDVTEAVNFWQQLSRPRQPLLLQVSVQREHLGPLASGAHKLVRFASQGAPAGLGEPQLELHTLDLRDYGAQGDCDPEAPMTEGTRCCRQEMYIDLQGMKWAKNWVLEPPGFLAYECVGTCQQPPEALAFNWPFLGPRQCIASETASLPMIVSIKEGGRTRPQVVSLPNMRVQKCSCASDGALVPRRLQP
Assay [4] concerns the target Calmodulin-1 (Homo sapiens) (UniProt P0DP23). The assay is described as follows: CALM1 binders on microarrays, EGTA buffer, profiling panel, biochemical, small-molecule microarray, Cy5-labelled CALM1 (AID 1111).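 Further: labelled calmodulin applied in Tris saline Tween buffer holding calcium plus EGTA and DTT.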 The settings on record: Cy5-CALM1 binding fluorescence, higher = more signal.
Assay [5] shares this target. The assay is described as follows: calcium-bound CALM1 binders on microarrays, profiling panel, artefact control for SMM control-protein annotation, biochemical, small-molecule microarray, Cy5-labelled CALM1, plus calcium (AID 1112).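 Further: score merges spot fluorescence with signal to noise from triplicate slides.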 To be noted: Cy5-CALM1 binding fluorescence, higher = more signal.
The nature of assay [6]: small-molecule microarray binders of probe aWnt5a, primary screen, biochemical, biotinylated probe, 635/667 nm fluorescence (AID 1113).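 Further: score merges 667 nm fluorescence intensity with signal-to-noise per printed feature.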 To be noted: higher = more signal.
A short description of assay [7]: small-molecule microarray binders of probe aShh, primary screen, biochemical, biotinylated probe, 635/667 nm fluorescence (AID 1114).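 Further: probe is biotin-labelled aShh protein from a stem cell growth factor screen; measures binding of labelled protein to compounds printed on the slide; score merges feature fluorescence at 667 nm with signal-to-noise.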 To be noted: higher = more signal.
Assay [8] is described as follows: small-molecule microarray binders of probe aNog, primary screen, biochemical, biotinylated probe, 635/667 nm fluorescence (AID 1115).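 Further: probe is biotinylated aNog protein used at 0.15 µg/mL for 1 h at 4 C; z-score combines 667 nm fluorescence of each spot with its signal to noise.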 To be noted: higher = more signal.
Assay [9] addresses Torsin-1A-interacting protein 1 (Homo sapiens) (UniProt Q5JTV8). The experiment in a line: LAP1 binders from COS7 cell lysate, primary screen, small-molecule microarray, 635/667 nm fluorescence (AID 1116). To be noted: COS7-hLAP1 lysate binding, 635 nm fluorescence, higher = more signal.
The target in assay [10] is Alpha-bungarotoxin (Bungarus multicinctus) (UniProt P60615). The experiment in a line: alpha-bungarotoxin binders on microarray, profiling panel, artefact control for SMM control protein annotation, biochemical, small-molecule microarray, Alexa647 label, 635/667 nm fluorescence (AID 1117). To be noted: alpha-BTX-A647 binding fluorescence, higher = more signal.
Alpha-bungarotoxin (Bungarus multicinctus), sequence (P60615 whole entry, looked up): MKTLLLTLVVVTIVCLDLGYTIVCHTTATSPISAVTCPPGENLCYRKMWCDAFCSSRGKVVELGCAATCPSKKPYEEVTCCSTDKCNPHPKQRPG
Another assay has as its target Albumin (Bos taurus) (UniProt P02769). The assay is described as follows: bovine serum albumin binders on microarray, profiling panel, artefact control for SMM control protein annotation, biochemical, small-molecule microarray, Alexa647 label, 635/667 nm fluorescence (AID 1118).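 Further: score merges 667 nm emission intensity and signal-to-noise per printed compound spot.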 The settings on record: BSA-A647 binding, fluorescence 635 nm, higher = more signal.
The nature of assay [11]: small-molecule microarray binders of probe aXIP, primary screen, biochemical, NeuroSMM set, 635/667 nm fluorescence (AID 1119).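 Further: probe is the protein aXip251-270 applied at 1 µg/mL to compound-printed slides; binding of probe to printed compounds measured as 667 nm fluorescence plus signal to noise.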 The settings on record: higher = more signal, called active from +8 up or from −8 down.
Assay [12] is described as follows: small-molecule binders of probe aNOTCH3, primary screen, biochemical, small-molecule microarray, 635/667 nm fluorescence (AID 1120).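 Further: probe is a biotin-tagged antibody raised against NOTCH3 rather than NOTCH3 protein; score merges spot fluorescence near 667 nm with spot signal to noise.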 To be noted: higher = more signal.
The nature of assay [13]: small-molecule binders of probe aNOTCH2, primary screen, biochemical, small-molecule microarray, 635/667 nm fluorescence (AID 1121).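 Further: score merges feature fluorescence read at 667 nm with its signal to noise.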 To be noted: higher = more signal.
The target in assay [14] is Carbonic anhydrase 2 (Homo sapiens) (UniProt P00918). The assay is described as follows: CAII small-molecule binders, profiling panel, biochemical, small-molecule microarray, Alexa647-labelled CAII (AID 1122). To be noted: CAII-A647 binding fluorescence, higher = more signal.
Assay [15] can be described thus: COS7 lysate on small-molecule microarray, probe aHis, 635 nm (AID 1123).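 Further: z-score combines 667nm fluorescence intensity with signal-to-noise per printed compound spot.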 To be noted: COS7 cell lysate, fluorescence, higher = more signal.
Assay [16] in a line: compound binding in COS7 lysate, probe aLAP1, primary screen, cell lysate, small-molecule microarray (AID 1124).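 Further: lysate comes from COS7 cells expressing LAP1 and is applied at 0.3 µg/mL; score merges spot fluorescence near 667 nm with signal-to-noise over triplicate slides.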 To be noted: probe aLAP1, fluorescence, higher = more signal.
The subject of a further assay is Sam68 (KHDRBS1). The experiment in a line: Sam68 small-molecule binders, primary screen, biochemical, small-molecule microarray, 635 nm fluorescence (AID 1125).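 Further: score merges 667 nm channel intensity with signal to noise over triplicate slides.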 The settings on record: small-molecule microarray binding, higher = more signal.
Assay [17] deals with Chordin-like protein 2 (CHRDL2). The experiment in a line: CHRDL2 small-molecule binders, primary screen, biochemical, small-molecule microarray, 635 nm fluorescence (AID 1126).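 Further: printed compound slides probed with Chrdl2 protein at 4 µg/mL for 1 h at 4 C; score merges 667 nm emission intensity with signal to noise over three replicate slides.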 To be noted: small-molecule microarray binding, fluorescence 635 nm; higher = more signal.
The target of assay [18] is Concanavalin-A (Canavalia ensiformis) (UniProt P02866). The experiment in a line: ConA small-molecule binders, primary screen, artefact control for SMM control protein annotation, biochemical, small-molecule microarray, Alexa647 label, 635 nm (AID 1127).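 Further: z combines 667 nm emission intensity with signal-to-noise across three replicate slides.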 To be noted: ConA-A647 binding fluorescence, higher = more signal.
Concanavalin-A (Canavalia ensiformis), sequence (P02866 whole entry, looked up): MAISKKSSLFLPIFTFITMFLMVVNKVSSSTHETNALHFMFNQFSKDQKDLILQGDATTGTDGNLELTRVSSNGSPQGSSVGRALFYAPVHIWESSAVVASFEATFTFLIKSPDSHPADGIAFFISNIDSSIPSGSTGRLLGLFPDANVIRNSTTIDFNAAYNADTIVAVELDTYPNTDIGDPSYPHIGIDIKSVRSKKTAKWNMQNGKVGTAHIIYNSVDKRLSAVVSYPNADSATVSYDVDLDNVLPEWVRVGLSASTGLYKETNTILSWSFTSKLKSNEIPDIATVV

Data on six compounds can be found in PubChem BioAssay.

Activity calls are given as the source filed them.

Torsin-1A-interacting protein 1 (Homo sapiens), sequence (Q5JTV8 whole entry, looked up): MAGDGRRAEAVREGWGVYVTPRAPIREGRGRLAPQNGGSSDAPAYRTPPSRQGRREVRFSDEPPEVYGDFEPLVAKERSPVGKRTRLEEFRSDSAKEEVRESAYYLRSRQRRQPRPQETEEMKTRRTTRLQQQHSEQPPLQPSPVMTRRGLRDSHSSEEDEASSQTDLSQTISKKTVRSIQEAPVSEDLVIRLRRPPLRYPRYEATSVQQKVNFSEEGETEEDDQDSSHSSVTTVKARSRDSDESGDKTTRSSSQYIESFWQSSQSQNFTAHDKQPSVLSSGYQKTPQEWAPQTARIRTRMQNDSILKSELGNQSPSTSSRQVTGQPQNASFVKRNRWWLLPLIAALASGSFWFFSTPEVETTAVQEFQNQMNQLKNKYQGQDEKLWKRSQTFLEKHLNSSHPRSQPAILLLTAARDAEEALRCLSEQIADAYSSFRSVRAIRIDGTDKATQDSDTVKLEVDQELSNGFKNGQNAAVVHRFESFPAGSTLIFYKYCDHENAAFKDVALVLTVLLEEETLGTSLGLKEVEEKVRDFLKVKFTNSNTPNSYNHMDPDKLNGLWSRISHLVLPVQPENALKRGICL
Albumin (Bos taurus), sequence (P02769 whole entry, looked up): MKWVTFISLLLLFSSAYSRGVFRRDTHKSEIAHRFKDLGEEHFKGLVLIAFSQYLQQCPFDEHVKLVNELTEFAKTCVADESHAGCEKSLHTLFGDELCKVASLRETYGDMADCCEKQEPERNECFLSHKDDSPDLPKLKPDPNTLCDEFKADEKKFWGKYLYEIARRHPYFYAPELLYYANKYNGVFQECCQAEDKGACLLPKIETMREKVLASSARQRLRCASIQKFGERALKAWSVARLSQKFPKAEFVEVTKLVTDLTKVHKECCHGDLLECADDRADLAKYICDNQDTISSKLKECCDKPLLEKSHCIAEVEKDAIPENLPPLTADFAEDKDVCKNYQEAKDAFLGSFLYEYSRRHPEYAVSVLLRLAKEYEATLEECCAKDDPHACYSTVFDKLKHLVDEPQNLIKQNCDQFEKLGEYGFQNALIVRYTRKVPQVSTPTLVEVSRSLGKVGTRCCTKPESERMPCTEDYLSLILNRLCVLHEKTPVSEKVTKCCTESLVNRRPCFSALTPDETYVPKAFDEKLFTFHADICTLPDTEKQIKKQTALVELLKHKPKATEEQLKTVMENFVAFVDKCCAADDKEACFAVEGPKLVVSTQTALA

Regarding `COc1ccc([Si](C)(C)[C@@H]2[C@@H](CC(=O)N3Cc4ccccc4C[C@H]3CO)O[C@]3(C(=O)N(Cc4cccc(N5CCC5=O)c4)c4ccccc43)[C@H]2C)cc1`, the composite z-score in assay [1] is 1.12; in assay [3], 0.558; in assay [4], 0.18; in assay [5] it was 0.0915; in [6], -0.1; in assay [7], -0.0709. In addition, the composite z-score in assay [8] is 0.0001; in [9] it was 0.111; in [10], 1.08; with Albumin (Bos taurus), -0.147; in assay [12], 0.16; in assay [13] it was -0.117. The composite z-score in assay [14] is 0.283; in assay [15] it was 1.15; in [16], 0.0905; with Sam68 (KHDRBS1), 1.22; in assay [17], 0.711; in [18], 0.961. Further, the z-score in [2] was -3.58. In assay [11], the composite Z-score was 0.3 (inactive).
Regarding `COc1ccc([Si](C)(C)[C@@H]2[C@@H](CCn3cc(CCO)nn3)O[C@]3(C(=O)N(Cc4cccc(N5C(=O)c6cccc7cccc5c67)c4)c4ccccc43)[C@H]2C)cc1`, the composite z-score is 1.37 in assay [1]; -0.0227 in [3]; 0.911 in [4]; 0.506 in assay [5]; -0.0256 in assay [6]; -0.0192 in assay [7]. Moreover, the composite z-score is 0.406 in assay [8]; 0.868 in assay [9]; 0.664 in [10]; 0.695 in the assay with Albumin (Bos taurus); 0.0351 in assay [12]; -0.14 in assay [13]. Besides, the composite z-score is 0.224 in assay [14]; 1.01 in assay [15]; 0.222 in [16]; 1.29 with Sam68 (KHDRBS1); -0.0468 in [17]; 0.833 in [18]. The same compound gave a z-score in [2] of -5.22. Further, the composite Z-score in assay [11] was 0.478 (inactive).
Consider `COCCCNC(=O)[C@@H]1c2ccccc2C(=O)N(Cc2ccccc2)[C@H]1c1ccc(CO)cc1`, for which the composite z-score in assay [1] was 0.364; in assay [3] it was 0.221; in assay [4], -0.448; in assay [5] it was 0.004; in assay [6], 0.0215; in [7] it was 0.131. Besides, the composite z-score is -0.69 in [8]; 1.32 in assay [9]; -0.222 in assay [10]; 0.405 in the assay with Albumin (Bos taurus); 0.235 in [12]; 0.13 in assay [13]. Moreover, the composite z-score was 0.787 in assay [14]; 1.48 in [15]; 1.1 in assay [16]; 0.814 in the assay on Sam68 (KHDRBS1); 0.634 in assay [17]; 0.458 in assay [18]. Also, the z-score in [2] was -0.719. Moreover, the composite Z-score in assay [11] was 0.59 (inactive).
Consider `COC(=O)[C@@]1(Cc2ccc(OC)cc2)[C@H]2c3cc(C(=O)N(C)C)n(Cc4ccc(C(F)(F)F)nc4)c3C[C@H]2CN1C(=O)c1ccccc1`, for which the composite z-score in assay [1] was 0.714; in assay [3], -0.0595; in [4] it was 0.705; in assay [5] it was 0.199; in assay [6], 0.17; in assay [7] it was 0.413. Further, the composite z-score is 0.18 in assay [8]; 1 in [9]; -0.173 in assay [10]; 0.92 with Albumin (Bos taurus); 0.17 in assay [12]; 0.183 in [13]. For the same compound, the composite z-score is 0.752 in assay [14]; 2.11 in assay [15]; 0.017 in assay [16]; -0.354 with Sam68 (KHDRBS1); 0.181 in assay [17]; -0.0962 in [18]. Also, the z-score in assay [2] is -0.657. Besides, the composite Z-score in assay [11] is 3.72 (inactive).
On to `C[C@H]1C2[C@H](Cc3ccccc3)NC(=O)[C@]23C(=O)NCC(=O)N2CCC[C@H]2C(=O)NC/C=C/CCC/C=C/C3[C@@H]2O[C@]12C` (stereo not given in full), for which the composite z-score in [1] was -0.484; in assay [3], -0.693; in assay [4] it was -0.738; in [5] it was -1.2; in assay [6], -0.0075; in [7], -0.138. The composite z-score in assay [8] was -0.387; in assay [9], -0.106; in assay [10], -0.65; with Albumin (Bos taurus), -0.677; in [12] it was -0.136; in assay [13] it was -0.179. The composite z-score in assay [14] is -0.17; in assay [15], -0.18; in assay [16] it was 0.053; with Sam68 (KHDRBS1), -1.51; in assay [17], -0.143; in assay [18], -1.27. In [2], this compound gave a z-score of 0.478. The composite Z-score in assay [11] is -0.695 (inactive).
`CN(C)CCCCNC(=O)[C@@H]1C[C@@H]2C(=O)N[C@@H](CCCCN)C(=O)N2[C@@H]1c1ccc(O)cc1`: the composite z-score in assay [1] is 0.0215; in assay [3], 0.886; in [4], 1.53; in [5], -0.288; in assay [6], 0.0725; in assay [7] it was 0.213. In addition, the composite z-score in assay [8] is 0.654; in assay [9], 0.677; in [10] it was 1.36; with Albumin (Bos taurus) it was -0.153; in [12], -0.0613; in [13], -0.0241. Further, the composite z-score in assay [14] was -0.0397; in assay [15], 1.7; in assay [16] it was 0.0496; in the assay on Sam68 (KHDRBS1) it was 0.239; in [17], 0.965; in [18] it was 1.19. In assay [2], this compound yielded a z-score of -1.04. For the same compound, in [11], the composite Z-score was 0.237 (inactive).
